The record followed here is PubChem BioAssay.

Assay [1] can be described thus: P. berghei load reduction in hepatocytes – cell-based, HepG2, luciferase luminescence, HepG2 viability, primary screen (AID 624349; in the data active means parasite load remaining mostly below about 12%, no sharp cut-off; inactive means mostly above about 10%;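 further: 100% = mean of DMSO negative control wells on the same plate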). The following applies: P. berghei liver stage in HepG2, luciferase luminescence, concentration not given here; parasite load remaining: stronger effect = lower value; viability: measured here: HepG2 viability without parasites.
The nature of assay [2]: Wnt pathway potentiators raising nuclear beta-catenin – imaging, WNT3A-conditioned medium, mouse C2C12, NPC library, primary screen (AID 1117326; in the data active means nuclear beta-catenin stimulation mostly above about 4.2%, no sharp cut-off; inactive means mostly below about 10%). The following applies: stronger effect = higher value.
Assay [3] in a line: stimulators of insulin release from INS-1E, primary screen, cell-based, 5 mM glucose, NPC library (AID 1117329;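 active means compound raises insulin release from rat beta cells at 5 mM glucose, no numeric limit stated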). The note with it: rat INS-1E insulin secretion, at 10 µM, stronger effect = higher value.
The nature of assay [4]: growth inhibition of GSK3B-pretreated HCT116 cells – cell-based, CellTiter-Glo, 0.2 to 20 µM (AID 1117336;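 active means compounds lowering colon cancer cell viability after pretreatment blocking the GSK3B kinase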). The note with it: HCT116 viability after GSK3B inhibitor, at 20 µM, stronger effect = higher value. On the technique in general: Cellular ATP, detected with luciferase, serves as a proxy for viable cell number.
Assay [5] is described as follows: inhibition of endothelial tube formation, primary screen, imaging, VEGF stimulated, CD31 staining, tube area, NPC library (AID 1117340;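 active means compound that reduces growth-factor-driven endothelial tube area in a mixed cell culture, no cutoff stated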). The note with it: VEGF-stimulated ADSC/ECFC co-culture, at 10 µM, stronger effect = higher value.
Assay [6] can be described thus: GLP1 release stimulators, primary, NCI-H716, NPC library (AID 1117341;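 active means compound raises GLP1 secretion from the human gut endocrine cells, with no numeric limit stated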). The following applies: NCI-H716 cells, at 10 µM, stronger effect = higher value.
Assay [7] in a line: HCT116 colon cancer cell growth inhibition, primary screen, CellTiter-Glo luminescence, NPC library (AID 1117342;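 active means compounds that lower survival of HCT116 colon cancer cells in the luminescence readout, no numeric limit stated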). The following applies: at 20 µM (top of the series).
Assay [8] in a line: reduced SW480 viability measured with CellTiter-Glo, NPC library, primary (AID 1117343;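 active means compounds that lower viability of the colon cancer cells in the luminescence readout, with no numeric limit stated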). The following applies: CellTiter-Glo luminescence; at 20 µM (top of the series) unless noted.
Assay [9] can be described thus: NPC library primary testing for decreased DLD-1 cell viability via CellTiter-Glo (AID 1117346;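 active means compounds that lower survival of DLD-1 colon cancer cells in the luminescence readout, no cutoff given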). The following applies: DLD-1 viability, CellTiter-Glo luminescence; at 20 µM (top of the series).
The subject of assay [10] is Aerobactin synthetase IucA (Klebsiella pneumoniae). Nature of the assay: inhibition of K. pneumoniae IucA enzyme – biochemical, Tocris library, absorbance (AID 1345561; call rule not given here;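 further: 100% = enzyme without compound and 0% = no enzyme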). The following applies: purified IucA enzyme assay, absorbance (OD) read-out; stronger effect = lower value;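 tested at 8 µM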.
Assay [11] in a line: viability loss with induced miR-34 in A549 – imaging, A549 dox-inducible miR-34, nuclei and caspase counts, primary screen (AID 1347080). The following applies: A549 miR-34 inducible, Hoechst nuclei count, 48 h.
The target of assay [12] is NAD(+) hydrolase SARM1 (Homo sapiens) (UniProt Q6SZW1). The experiment in a line: blocking NAD cleavage by SARM1 SAM-TIR – cell lysate, NAD-Glo luminescence (AID 1508614;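 active means compound whose remaining NAD level is above about 45 nM, limit read from the data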). The following applies: SAM-TIR HEK293T lysate NADase, at 1 µM, stronger effect = higher value.
Assay [13] in a line: galactose survival enhancers in mitochondrial complex I cybrids – cell-based, galactose medium, ATP luminescence, primary screen (AID 1645843;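 active means z-score of at least 1.8 in each of two replicates, scored against plate mean and spread of sample wells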;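 further: positive z means more ATP and so rescue of galactose-driven cybrid death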). The following applies: complex I mutant cybrid cells, 72 h, stronger effect = higher value.
A short description of assay [14]: MELAS cybrid and Rieske KO viability enhancers – cell-based, MELAS cybrids, Rieske KO mouse fibroblasts, CellTiter-Glo, primary screen (AID 1508586;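 active means mean z-score across replicates of 1.96 or higher in either the MELAS or the Rieske mutant cell line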;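 further: z relative to plate mean and SD of compound and empty wells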). The note with it: low glucose.
Setting [15] is: stronger effect = lower value, cell number ratio, induced over uninduced.
Setting [16] is: measured here: relative caspase fold change +Dox/-Dox.
Where [17] appears, read: measured here: total cells with miR-34 induction, stronger effect = lower value.
Setting [18] is: measured here: total cells without miR-34 induction.

Where “and” joins values, the source holds several entries; their conditions need not be identical. Equal entries are not always repeated. Calls of active or inactive are those of the source.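 How the source made its calls, unless noted: active means compounds whose cell count with miR-34 switched on is under 0.7 times the count with it off; inactive means the rest.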

Chain of NAD(+) hydrolase SARM1 (Homo sapiens) (Q6SZW1 whole entry, looked up): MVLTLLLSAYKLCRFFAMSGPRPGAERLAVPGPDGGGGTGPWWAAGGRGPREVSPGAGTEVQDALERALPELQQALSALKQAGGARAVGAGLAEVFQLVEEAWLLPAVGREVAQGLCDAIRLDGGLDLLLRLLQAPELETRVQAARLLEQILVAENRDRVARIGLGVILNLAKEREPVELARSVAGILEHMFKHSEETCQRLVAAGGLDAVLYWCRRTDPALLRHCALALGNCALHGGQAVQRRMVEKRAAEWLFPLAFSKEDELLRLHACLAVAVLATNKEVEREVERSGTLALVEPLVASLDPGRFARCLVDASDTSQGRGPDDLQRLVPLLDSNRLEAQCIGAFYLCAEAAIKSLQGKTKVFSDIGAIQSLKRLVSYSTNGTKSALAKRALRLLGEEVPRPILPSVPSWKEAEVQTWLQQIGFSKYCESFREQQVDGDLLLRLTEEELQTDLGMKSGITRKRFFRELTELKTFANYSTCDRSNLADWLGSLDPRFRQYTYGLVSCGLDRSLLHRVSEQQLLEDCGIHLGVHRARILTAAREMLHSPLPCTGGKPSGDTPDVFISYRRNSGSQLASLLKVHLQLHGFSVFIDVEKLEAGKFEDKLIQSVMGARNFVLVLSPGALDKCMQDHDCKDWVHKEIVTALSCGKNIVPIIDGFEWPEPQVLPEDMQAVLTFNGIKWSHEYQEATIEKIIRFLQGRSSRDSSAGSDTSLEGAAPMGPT

Consider `COc1ccc2c(c1OC)C(=O)O[C@@H]2[C@H]1c2c(cc3c(c2OC)OCO3)CCN1C`, for which the parasite load remaining in [1] was 89.7% (inactive) and 72.1% (inactive). In [1], the viability – broadly, a read-out of living cells in per cent, often relative to untreated cells – was 104% and 75.4%. In addition, the nuclear beta-catenin stimulation in assay [2] (at 10 µM) is 3.5% (inactive); in assay [2] (stimulation, at 2 µM) it was 0.1%. The insulin secretion stimulation in assay [3] was 2% (inactive). Besides, the viability decrease in [4] is 55.6% (active). Also, the tube area decrease in [5] is 4.1% (inactive). For the same molecule, the GLP1 secretion stimulation in assay [6] was -1.8% (inactive). Moreover, in [7], the inhibition of viability was 46.2% (inactive). For the same molecule, the values for the viability decrease (inhibition) in assay [8] and in [9] were 90.4% (active) and 2.7% (inactive), respectively. The remaining activity – broadly, the signal under treatment as a percentage of the control signal – in assay [10] is 111% (inactive). Also, the fold change in [11] (setting [15]) was 0.961 (inactive) and 0.857 (inactive) and 1.04 (inactive); in [11] (setting [16]), 0.539 and 1.29 and 0.971. The cell count is 6010 and 7290 and 6960 in [11] (setting [17]); 6250 and 8520 and 6720 in assay [11] (setting [18]). Also, the remaining NAD in assay [12] was 10 nM (inactive). In assay [13], the z-score was 0.555 (inactive) and 0.075 (inactive).

With `C=CCn1c(=O)n([C@@H]2O[C@H](CO)[C@@H](O)[C@H]2O)c2nc(N)[nH]c(=O)c21`, the nuclear beta-catenin stimulation was 0.1% (inactive) in assay [2] (at 10 µM) and 2.4% in assay [2] (stimulation, at 2 µM). Moreover, in [3], the insulin secretion stimulation was -0.5% (inactive). In addition, the viability decrease in assay [4] was -3.9% (inactive). In addition, the tube area decrease in assay [5] was 12.2% (inactive). The GLP1 secretion stimulation in assay [6] is 0.6% (inactive). Also, the inhibition of viability in assay [7] is 2.2% (inactive). Further, the viability decrease (inhibition) in assay [8] was -8.4% (inactive); in assay [9], 1% (inactive). Also, the remaining activity in [10] was 101% (inactive). The fold change in [11] (setting [15]) is 0.961 (inactive); in assay [11] (setting [16]), 1.57. Further, the cell count turned out to be 9010 in [11] (setting [17]) and 9380 in assay [11] (setting [18]). Moreover, the z-score in assay [13] is 0.185 (inactive).

As to `c1cc(CN2CCCCC2)cc(OCCCNc2nc3ccccc3s2)c1`, the nuclear beta-catenin stimulation was 3.6% (inactive) in assay [2] (at 10 µM) and 0.7% in [2] (stimulation, at 2 µM). Also, the insulin secretion stimulation in assay [3] was 32.8% (active). Besides, the viability decrease in assay [4] was 29.5% (inactive). Besides, in assay [5], the tube area decrease is 22.6% (inactive). Also, in assay [6], the GLP1 secretion stimulation is 0.5% (inactive). In addition, in [7], the inhibition of viability is 53.3% (active). Also, the viability decrease (inhibition) in assay [8] is -462% (inactive); in assay [9], 58.6% (active). In addition, in [10], the remaining activity is 120% (inactive). Also, the fold change in assay [11] (setting [15]) was 1.11 (inactive) and 0.901 (inactive); in assay [11] (setting [16]) it was 0.913 and 0.9. The cell count was 7430 and 7110 in [11] (setting [17]); 6660 and 7890 in [11] (setting [18]). In [13], the z-score was -1.34 (inactive) and -0.8 (inactive).

Regarding `COCCOC(=O)C1=C(C)NC(C)=C(C(=O)OC/C=C/c2ccccc2)C1c1cccc([N+](=O)[O-])c1` (centres undefined), the parasite load remaining in assay [1] was 41.2% (inactive). For the same molecule, the viability in [1] is 106%. Besides, the nuclear beta-catenin stimulation in assay [2] (at 10 µM) was 2.6% (inactive); in [2] (stimulation, at 2 µM), 0.8%. Besides, in assay [3], the insulin secretion stimulation is -0.8% (inactive). Also, the viability decrease in [4] is 77.2% (active). The tube area decrease in assay [5] was 104% (active). In addition, the GLP1 secretion stimulation in assay [6] is -1.2% (inactive). In addition, in assay [7], the inhibition of viability was 77% (active). Further, the viability decrease (inhibition) in [8] is 87.1% (active); in assay [9] it was 86.4% (active). Besides, the remaining activity in assay [10] is 100% (inactive). Moreover, the fold change in [11] (setting [15]) was 1.33 (inactive) and 0.874 (inactive) and 0.908 (inactive); in [11] (setting [16]), 0.592 and 1.2 and 1.19. Moreover, the cell count is 2620 and 3270 and 8480 in [11] (setting [17]); 1970 and 3740 and 9340 in assay [11] (setting [18]). Also, the z-score in assay [14] (MELAS cybrid survival, CellTiter-Glo 48 h, stronger effect = higher value) was 0.948 (inactive) and 0.937 (inactive); in assay [14] (Rieske KO mouse fibroblast survival, CellTiter-Glo 72 h), 1.43 and 0.674; in [13] it was -1.04 (inactive) and -0.7 (inactive) and -0.745 (inactive).

For the molecule `CN(C)C/C=C(/c1ccc(Br)cc1)c1cccnc1`, the parasite load remaining in [1] was 94.7% (inactive) and 60.5% (inactive). The viability in assay [1] was 85.2% and 195%. For the same molecule, the nuclear beta-catenin stimulation was 1.1% (inactive) in assay [2] (at 10 µM) and -0.9% in assay [2] (stimulation, at 2 µM). For the same molecule, the insulin secretion stimulation in assay [3] was 45% (active). For the same molecule, the viability decrease in assay [4] was -1.3% (inactive). For the same molecule, the tube area decrease in [5] is 9.7% (inactive). The GLP1 secretion stimulation in assay [6] was 8% (inactive). Also, the inhibition of viability in [7] is 41.9% (inactive). Moreover, the viability decrease (inhibition) in assay [8] is 52.1% (active); in assay [9], 5.9% (inactive). The remaining activity in assay [10] was 124% (inactive). Also, the fold change in assay [11] (setting [15]) is 1.02 (inactive) and 0.948 (inactive) and 0.885 (inactive); in [11] (setting [16]), 0.961 and 0.963 and 4.02. For the same molecule, the cell count in [11] (setting [17]) was 8760 and 8650 and 11500; in assay [11] (setting [18]) it was 8570 and 9130 and 13000. For the same molecule, the z-score in [13] is -0.1 (inactive) and -0.42 (inactive).
